Data reported in PubChem BioAssay AID504920 (Johns Hopkins Ion Channel Center, 2011).
Unmarked numbers belong to inactive results.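 The calls were made as follows: active = peak hERG channel inhibition above 30% at some tested dose, together with a fitted dose response curve; inactive = no hERG inhibition at any dose, or no curve.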

What follows are molecules tested against Voltage-gated inwardly rectifying potassium channel KCNH2 (Homo sapiens) (UniProt Q12809) (assay: KCNH2 potassium channel blockade – FluxOR Tl flux, hERG-expressing cells, selectivity assay for KCNK9 inhibitor project, SAR follow-up (AID 504920)). Conditions: FluxOR thallium flux fluorescence; series mostly up to 30 µM; fluorescence ratio, lower = inhibition: at the top concentration.
Chain of Voltage-gated inwardly rectifying potassium channel KCNH2 (Homo sapiens) (Q12809 whole entry, looked up): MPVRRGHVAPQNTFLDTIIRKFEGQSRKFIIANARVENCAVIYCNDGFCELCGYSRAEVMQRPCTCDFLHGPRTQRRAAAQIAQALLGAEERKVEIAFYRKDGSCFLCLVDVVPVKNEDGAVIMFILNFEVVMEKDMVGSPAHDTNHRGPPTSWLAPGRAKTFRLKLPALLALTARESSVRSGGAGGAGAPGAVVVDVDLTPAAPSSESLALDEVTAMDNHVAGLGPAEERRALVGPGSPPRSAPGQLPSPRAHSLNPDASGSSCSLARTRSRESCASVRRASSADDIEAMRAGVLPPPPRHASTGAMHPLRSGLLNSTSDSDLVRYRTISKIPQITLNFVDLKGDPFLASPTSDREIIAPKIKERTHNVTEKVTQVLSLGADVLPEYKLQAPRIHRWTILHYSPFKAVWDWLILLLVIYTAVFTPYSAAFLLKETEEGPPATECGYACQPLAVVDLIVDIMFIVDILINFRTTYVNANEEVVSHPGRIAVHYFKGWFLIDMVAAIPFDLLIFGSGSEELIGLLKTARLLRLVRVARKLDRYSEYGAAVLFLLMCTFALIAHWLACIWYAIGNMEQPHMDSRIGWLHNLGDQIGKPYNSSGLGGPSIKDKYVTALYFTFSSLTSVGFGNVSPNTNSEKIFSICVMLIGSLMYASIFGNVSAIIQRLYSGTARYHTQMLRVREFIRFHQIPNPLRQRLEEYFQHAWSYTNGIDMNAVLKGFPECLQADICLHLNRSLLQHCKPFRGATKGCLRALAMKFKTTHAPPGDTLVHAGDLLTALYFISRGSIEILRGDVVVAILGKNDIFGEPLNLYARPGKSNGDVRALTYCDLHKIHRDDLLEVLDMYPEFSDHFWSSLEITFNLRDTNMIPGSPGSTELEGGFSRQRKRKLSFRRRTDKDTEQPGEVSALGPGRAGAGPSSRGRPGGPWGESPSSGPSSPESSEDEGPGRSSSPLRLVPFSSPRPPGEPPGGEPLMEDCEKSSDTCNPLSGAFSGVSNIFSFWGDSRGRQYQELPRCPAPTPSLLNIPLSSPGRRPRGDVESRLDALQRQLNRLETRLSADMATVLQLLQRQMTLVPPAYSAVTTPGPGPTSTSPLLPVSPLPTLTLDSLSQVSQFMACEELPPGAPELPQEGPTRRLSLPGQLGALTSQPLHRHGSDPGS

SMILES	fluorescence ratio, lower = inhibition
Cc1cccc(C(=O)Nc2ccc(C(=O)Nc3ccccc3)cc2)c1	0.47
Cc1cccc(C(=O)Nc2ccccc2C(=O)Nc2ccccc2)c1	0.274
Cc1cccc(NC(=O)c2cccc(NC(=O)c3ccccc3)c2)c1	0.4
Cc1cccc(NC(=O)c2ccccc2NC(=O)c2ccccc2)c1	0.494
Cc1cccc(C(=O)Nc2cccc(C(=O)Nc3ccccc3)c2)c1	0.362
